Reference: PubChem BioAssay (NCATS)
Activity calls are given as the source filed them. Calls come from the whole dose curve; as a rule, active = well fitted curve in the direction sought with a large enough effect; inactive = no such curve, though single readings can be large or run the other way.

What follows are molecules tested against Alpha-galactosidase (Coffea arabica) (UniProt Q42656) (assay: Counterscreen for Glucocerebrosidase Inhibitors: qHTS Assay for Coffee Bean alpha-Galactosidase at pH 5.9 (AID 998;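 note: plate controls were uninhibited enzyme for no effect and no-enzyme basal signal for full effect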)). Details: coffee bean alpha-galactosidase enzyme assay; series mostly up to 76.9 µM; activity, negative = inhibition: at the top concentration.
Chain of Alpha-galactosidase (Coffea arabica) (Q42656 whole entry, looked up): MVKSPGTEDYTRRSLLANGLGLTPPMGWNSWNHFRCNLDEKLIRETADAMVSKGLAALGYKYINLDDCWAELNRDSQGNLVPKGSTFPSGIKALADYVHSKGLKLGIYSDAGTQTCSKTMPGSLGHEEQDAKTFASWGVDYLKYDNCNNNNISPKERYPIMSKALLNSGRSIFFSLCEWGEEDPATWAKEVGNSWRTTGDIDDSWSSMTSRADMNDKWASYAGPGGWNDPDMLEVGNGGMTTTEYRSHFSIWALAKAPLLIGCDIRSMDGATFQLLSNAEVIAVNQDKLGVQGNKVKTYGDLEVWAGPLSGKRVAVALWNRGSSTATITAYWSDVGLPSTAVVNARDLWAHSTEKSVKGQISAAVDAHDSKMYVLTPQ
Procedure, shortened: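 Green coffee bean enzyme (2 nM final) was incubated with compounds (0.7 nM–77 uM) and 4-methylumbelliferyl alpha-D-galactopyranoside (80 uM) in citrate buffer pH 5.9, 20 min at room temperature. High-pH stop; fluorescence 365/440 nm; AC50 from Hill fits.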

SMILES | activity, negative = inhibition
O=C(O)c1cc([N+](=O)[O-])ccc1NCCCc1ccccc1 | -1.97% (inactive)
CC(N)=O | -3.85% (inactive)
NC(N)=NC(N)=Nc1cccc(Cl)c1 | 0.234% (inactive)
Cc1cccc(C(=O)NCN2CCN(c3ccccc3C#N)CC2)c1 | 2.37% (inactive)
O=C(O)[C@@H]1C[C@@H](C(=O)O)N1 | -1.24% (inactive)
O=C(O)c1ccccc1Nc1cccc(OCc2ccc3ccccc3n2)c1 | -0.499% (inactive)
COc1cc2c(CCNC(C)=O)c[nH]c2cc1O | 1.61% (inactive)
O=[N+]([O-])c1cccc2cn[nH]c12 | 1.5% (inactive)
CC(C)(C=O)Cc1cc(C(C)(C)C)c(O)c(C(C)(C)C)c1 | -0.394% (inactive)
Cc1nc(N=Nc2ccc(S(=O)(=O)O)cc2S(=O)(=O)O)c(COP(=O)(O)O)c(C=O)c1O | -0.965% (inactive)
O=C1CCC(c2ccc(-n3ccnc3)cc2)=NN1 | -1.31% (inactive)
COc1ccc(C(=O)NCc2cccnc2)cc1C(=O)NCc1cccnc1 | 1.85% (inactive)
COc1cc(CC(=O)O)ccc1O | 0.732% (inactive)
CCCn1c(=O)c2[nH]c(C3CCCC3)nc2n(CCC)c1=O | 0.382% (inactive)
O=[N+]([O-])c1cccc2c(Br)[nH]nc12 | -7.5% (inactive)
Cc1ccc2c(c1)C(N1CCN(C)CC1)=Nc1cccnc1N2 | -1.86% (inactive)
O=c1[nH]c(=O)c2nc3ccccc3nc2[nH]1 | 3.28% (inactive)
CCCn1c(=O)c2[nH]c(-c3ccc(S(=O)(=O)O)cc3)nc2n(CCC)c1=O | 0.543% (inactive)
COc1ccccc1N1CCN(CCN2C(=O)CC3(CCCC3)CC2=O)CC1 | 5.51% (inactive)
CN[C@H](CC(=O)O)C(=O)O | 3.83% (inactive)
CN(C)C(N)=NCCC[C@H](N)C(=O)O | -1.49% (inactive)
c1ccc2c(c1)CC(N1CCN(c3cccc4c3OCCO4)CC1)C2 | -1.99% (inactive)
